This note sets out measurements from PubChem BioAssay (Tox21).

Records with an inconclusive call do not appear. Active and inactive are the calls of the source. Unless noted, calls follow the shape of the dose curve; as a rule, active = well fitted curve in the direction sought with a large enough effect in the repeat runs; inconclusive = weak or mixed curves; inactive = no such curve, though single readings can be large; an effect the other way counts as inactive or inconclusive.

Assay [1] is described as follows: qHTS assay to identify aromatase inhibitors - cell viability counter screen (AID 743084).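 Also: cells stimulated with testosterone during compound exposure; nearly all actives have a fitted effect of over 55% in size.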 Also: potency is read from the fitted curve at half-maximal effect.
Assay [2] is described as follows: qHTS assay to identify small molecule that activate the aryl hydrocarbon receptor (AhR) signaling pathway - cell viability counter screen (AID 743086). Also: nearly all actives have a fitted effect of over 45% in size. Also: potency is read from the fitted curve at half-maximal effect. The procedure, abridged:
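HepG2-AhR-luc (HG2L7.5c1) cells, 4000/well, were preincubated 5 h at 37C, exposed to compound in qHTS format for 24 hr at 37C, then given CellTiter-Fluor for 30 min; viability was read as fluorescence in the reporter wells.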

In assay [3] the target is Peroxisome proliferator-activated receptor gamma (Homo sapiens) (UniProt P37231). Nature of the assay: qHTS assay to identify small molecule agonists of the peroxisome proliferator-activated receptor gamma (PPARg) signaling pathway (AID 743094; active = well fitted activation curve with a large enough effect in the signal ratio in the repeat runs, not every such curve was filed as active; the % refers to the signal ratio). In short, it runs like this:
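Agonist activity was taken from a beta-lactamase reporter (FRET substrate, 1 h at room temperature) in HEK293H cells carrying a PPARg UAS-bla construct. Compounds in DMSO were incubated 17 h at 37C after a 5 h cell pre-incubation.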

Assay [4] shares this target. Nature of the assay: qHTS assay to identify small molecule antagonists of the peroxisome proliferator-activated receptor gamma (PPARg) signaling pathway (AID 743191; calls by dose curve; also: nearly all actives have a fitted effect of over 30% in size; also: potency is read from the fitted curve at half-maximal effect). In short, it runs like this:
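GeneBLAzer PPARg UAS-bla HEK293H cells carrying a UAS-driven beta-lactamase reporter were plated at 3000 cells/well, preincubated 5 h at 37C, then given compound for 17 h at 37C; LiveBLAzer B/G FRET substrate was read after 1 h at room temperature.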

The nature of assay [5]: qHTS assay for small molecule agonists of the antioxidant response element (ARE) signaling pathway (AID 743202; active = well fitted activation curve with a large enough effect in the signal ratio in the repeat runs, not every such curve was filed as active; the % refers to the signal ratio; also: potency is read from the fitted curve at half-maximal effect). The procedure, abridged:
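Following a 16 h, 37 C exposure of reporter HepG2 cells (ARE-driven beta-lactamase, 2,000 cells/well) to compounds, FRET substrate was applied for 2 h at room temperature and fluorescence intensity recorded.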

A short description of assay [6]: qHTS assay for small molecule agonists of the antioxidant response element (ARE) signaling pathway - cell viability counter screen (AID 743203; calls by dose curve; also: nearly all actives have a fitted effect of over 55% in size; also: potency is read from the fitted curve at half-maximal effect). The procedure, abridged:
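Viability counter screen: CellTiter-Glo luminescence, read after 30 min at room temperature, in ARE-bla HepG2 wells. Compound exposure lasted 16 h at 37C/5% CO2, following a 5 h pre-incubation of the cells after plating.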

In assay [7] the target is Peroxisome proliferator-activated receptor delta (Homo sapiens) (UniProt Q03181). Nature of the assay: qHTS assay to identify small molecule agonists of the peroxisome proliferator-activated receptor delta (PPARd) signaling pathway (AID 743212; calls by dose curve; also: potency is read from the fitted curve at half-maximal effect). In short, it runs like this:
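Beta-lactamase reporter read by fluorescence (LiveBLAzer B/G FRET, 2 h, room temperature). Test agents, in DMSO, incubated at 37 C with PPARd-bla HEK293H cells.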

Assay [8] in a line: qHTS assay to identify small molecule antagonists of the peroxisome proliferator-activated receptor delta (PPARd) signaling pathway - cell viability counter screen (AID 743213). Also: nearly all actives have a fitted effect of over 50% in size. Also: potency is read from the fitted curve at half-maximal effect. In short, it runs like this: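 Viability counter-screen, qHTS format: PPARd-bla HEK293H, L165041 300 nM final, 17 h compound exposure at 37 C, CellTiter-Glo luminescence after 30 min RT.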
Assay [9] has as its target Peroxisome proliferator-activated receptor delta (Homo sapiens) (UniProt Q03181). Nature of the assay: qHTS assay to identify small molecule antagonists of the peroxisome proliferator-activated receptor delta (PPARd) signaling pathway (AID 743215; active = well fitted inhibition curve with a large enough effect in the signal ratio in the repeat runs, not every such curve was filed as active; the % refers to the signal ratio;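 also: cells stimulated with agonist L165041 at 300 nM final during compound exposure; series mostly up to about 62 µM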). In short, it runs like this: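 Agonist L165041 (300 nM final) added with compound to PPARd-bla HEK293H UAS-bla reporter cells; 17 h incubation at 37 C. Read-out: LiveBLAzer FRET substrate, 2 h at room temperature, fluorescence intensity.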

A short description of assay [10]: qHTS assay to identify small molecule agonists of the farnesoid-X-receptor (FXR) signaling pathway - cell viability counter screen (AID 743218). Also: nearly all actives have a fitted effect of over 45% in size. In short, it runs like this:
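Viability counter screen in the same wells: CellTiter-Glo luminescence, 30 min room-temperature incubation, measured after the beta-lactamase read. Cells were GeneBLAzer FXR-UAS-bla HEK 293T, compound-treated 16 h at 37C.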

In assay [11] the target is Bile acid receptor (Homo sapiens) (UniProt Q96RI1). Nature of the assay: qHTS assay to identify small molecule agonists of the farnesoid-X-receptor (FXR) signaling pathway (AID 743220; active = well fitted activation curve with a large enough effect in the signal ratio in the repeat runs, not every such curve was filed as active; the % refers to the signal ratio). In short, it runs like this:
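FXR-UAS-bla HEK 293T cells carrying a UAS-driven beta-lactamase reporter were plated for 5 h at 37C/5% CO2, then exposed to DMSO-dissolved Tox21 10K compounds for 16 h at 37C. A LiveBLAzer B/G FRET substrate was loaded for 2 h at room temperature before fluorescence reading.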

Assay [12] can be described thus: qHTS assay to identify small molecule antagonists of the farnesoid-X-receptor (FXR) signaling pathway - cell viability counter screen (AID 743221; active = well fitted cell-killing curve with a large enough effect in the repeat runs, not every such curve was filed as active; also: nearly all actives have a fitted effect of over 50% in size). The procedure, abridged:
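CellTiter-Glo, 30 min RT, luminescence; same wells as the LiveBLAzer FRET read. Cells: FXR-UAS-bla HEK 293T. Treatment: compound with chenodeoxycholic acid 50 uM final, 16 h at 37 C.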

Assay [13] concerns the target Vitamin D3 receptor (Homo sapiens) (UniProt P11473). Nature of the assay: qHTS assay to identify small molecule antagonists of the vitamin D receptor (VDR) signaling pathway (AID 743223; active = well fitted inhibition curve with a large enough effect in the signal ratio in the repeat runs, not every such curve was filed as active; the % refers to the signal ratio). The procedure, abridged:
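After VDR-bla cells are plated and left 4 h at 37C, DMSO-dissolved compounds and 3 nM (final) calcitriol agonist are added. Incubation continues 16 h at 37C; FRET beta-lactamase substrate then develops 2 h at room temperature.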

Assay [14] in a line: qHTS assay for small molecule activators of the heat shock response signaling pathway - cell viability counter screen (AID 743209). Also: nearly all actives have a fitted effect of over 50% in size. In short, it runs like this: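 Cytotoxicity counter screen run in the same wells as the heat-shock bla reporter assay: HeLa HSE-bla cells, 5 h compound exposure at 37 C, viability read by CellTiter-Glo luminescence.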
The target in assay [15] is Bile acid receptor (Homo sapiens) (UniProt Q96RI1). Nature of the assay: qHTS assay to identify small molecule antagonists of the farnesoid-X-receptor (FXR) signaling pathway (AID 743217; active = well fitted inhibition curve with a large enough effect in the signal ratio in the repeat runs, not every such curve was filed as active; the % refers to the signal ratio). In short, it runs like this: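 Antagonist mode: chenodeoxycholic acid at 50 uM final stimulates a UAS-driven beta-lactamase reporter in HEK 293T FXR-bla cells during 16 h, 37C compound exposure. Read-out is FRET substrate fluorescence after 2 h at room temperature.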
Sequence of Bile acid receptor (Homo sapiens) (Q96RI1 whole entry, looked up): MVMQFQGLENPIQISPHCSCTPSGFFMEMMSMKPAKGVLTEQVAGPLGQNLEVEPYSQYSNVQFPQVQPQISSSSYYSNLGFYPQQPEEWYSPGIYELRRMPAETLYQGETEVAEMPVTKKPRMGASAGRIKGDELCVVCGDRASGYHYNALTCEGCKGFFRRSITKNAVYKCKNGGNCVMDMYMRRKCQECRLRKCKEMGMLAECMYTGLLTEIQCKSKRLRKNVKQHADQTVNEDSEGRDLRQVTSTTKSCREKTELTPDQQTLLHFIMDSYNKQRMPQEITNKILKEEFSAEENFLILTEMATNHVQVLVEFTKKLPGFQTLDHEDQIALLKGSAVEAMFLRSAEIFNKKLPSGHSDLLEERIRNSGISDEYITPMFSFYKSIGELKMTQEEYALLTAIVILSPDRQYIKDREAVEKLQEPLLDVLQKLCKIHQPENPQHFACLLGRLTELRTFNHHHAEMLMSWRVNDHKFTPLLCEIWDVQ

The nature of assay [16]: qHTS assay to identify small molecule antagonists of the peroxisome proliferator-activated receptor gamma (PPARg) signaling pathway - cell viability counter screen (AID 743194). Also: nearly all actives have a fitted effect of over 55% in size. The procedure, abridged: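 PPARg-UAS-bla HEK293H cells were plated, rested 5 h at 37 C, then treated with compounds plus rosiglitazone (50 nM final) for 17 h at 37 C; viability was then read by CellTiter-Glo luminescence after 30 min at room temperature.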

Assay [17] is described as follows: qHTS assay for small molecule activators of the heat shock response signaling pathway (AID 743210; active = well fitted activation curve with a large enough effect in the signal ratio in the repeat runs, with a control signal flat, not every such curve was filed as active; the % refers to the signal ratio; also: series mostly up to about 63 µM). The procedure, abridged:
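Heat shock element–beta-lactamase HeLa reporter cells; qHTS with compounds for 5 h at 37 C; detection by FRET substrate fluorescence after 2.5 h at RT.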

Assay [18] can be described thus: qHTS assay to identify small molecule agonists of the peroxisome proliferator-activated receptor delta (PPARd) signaling pathway - cell viability counter screen (AID 743211). Also: nearly all actives have a fitted effect of over 55% in size. Also: potency is read from the fitted curve at half-maximal effect. In short, it runs like this:
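Multiplexed format: after the 2 h room-temperature LiveBLAzer B/G FRET step, CellTiter-Glo was added to the same wells. Luminescence after 30 min gave cell viability; compound exposure was 17 h at 37C.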

The target in assay [19] is Vitamin D3 receptor (Homo sapiens) (UniProt P11473). Nature of the assay: qHTS assay to identify small molecule agonists of the vitamin D receptor (VDR) signaling pathway (AID 743222; calls by dose curve). The procedure, abridged: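 Agonist mode, beta-lactamase reporter: fluorescence from LiveBLAzer B/G FRET substrate (2 h, room temperature) read after 16 h compound treatment at 37 C of VDR-bla cells, which were pre-incubated 4 h after seeding.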
Sequence of Vitamin D3 receptor (Homo sapiens) (P11473 whole entry, looked up): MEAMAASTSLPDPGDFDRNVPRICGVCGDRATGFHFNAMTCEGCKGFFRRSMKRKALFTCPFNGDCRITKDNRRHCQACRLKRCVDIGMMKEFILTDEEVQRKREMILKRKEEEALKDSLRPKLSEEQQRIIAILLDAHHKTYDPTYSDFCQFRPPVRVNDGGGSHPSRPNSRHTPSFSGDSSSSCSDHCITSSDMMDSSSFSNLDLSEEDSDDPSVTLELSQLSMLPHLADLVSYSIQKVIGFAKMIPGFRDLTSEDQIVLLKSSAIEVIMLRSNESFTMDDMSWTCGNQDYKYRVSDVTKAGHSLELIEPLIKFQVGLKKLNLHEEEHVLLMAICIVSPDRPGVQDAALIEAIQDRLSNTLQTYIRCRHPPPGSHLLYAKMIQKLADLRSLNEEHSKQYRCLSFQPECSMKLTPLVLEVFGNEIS

Sequence of Peroxisome proliferator-activated receptor delta (Homo sapiens) (Q03181 whole entry, looked up): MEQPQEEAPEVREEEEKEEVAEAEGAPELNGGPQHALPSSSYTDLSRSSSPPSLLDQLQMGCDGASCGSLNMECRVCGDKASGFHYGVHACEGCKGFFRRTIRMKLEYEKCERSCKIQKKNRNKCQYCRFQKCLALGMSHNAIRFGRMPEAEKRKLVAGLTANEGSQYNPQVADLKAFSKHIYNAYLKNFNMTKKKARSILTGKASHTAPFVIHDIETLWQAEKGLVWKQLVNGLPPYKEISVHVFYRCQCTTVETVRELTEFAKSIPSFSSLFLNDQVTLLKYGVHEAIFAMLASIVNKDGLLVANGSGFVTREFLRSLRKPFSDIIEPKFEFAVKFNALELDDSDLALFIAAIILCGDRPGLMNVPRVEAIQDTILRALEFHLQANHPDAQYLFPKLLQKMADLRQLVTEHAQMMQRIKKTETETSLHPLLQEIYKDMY
Sequence of Peroxisome proliferator-activated receptor gamma (Homo sapiens) (P37231 whole entry, looked up): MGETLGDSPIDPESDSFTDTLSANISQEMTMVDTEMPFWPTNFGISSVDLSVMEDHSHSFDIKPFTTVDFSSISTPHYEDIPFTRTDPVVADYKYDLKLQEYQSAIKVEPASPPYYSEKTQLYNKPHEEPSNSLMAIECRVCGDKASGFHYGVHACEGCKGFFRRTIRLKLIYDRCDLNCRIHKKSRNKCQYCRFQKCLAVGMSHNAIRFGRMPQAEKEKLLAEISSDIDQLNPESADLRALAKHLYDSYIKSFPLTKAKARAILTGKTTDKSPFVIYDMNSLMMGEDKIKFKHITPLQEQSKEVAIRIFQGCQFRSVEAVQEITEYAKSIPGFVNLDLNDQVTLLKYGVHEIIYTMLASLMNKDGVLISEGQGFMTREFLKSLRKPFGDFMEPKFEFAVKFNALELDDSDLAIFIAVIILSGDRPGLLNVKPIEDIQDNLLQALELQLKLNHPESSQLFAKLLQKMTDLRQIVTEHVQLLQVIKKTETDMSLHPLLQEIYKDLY

Consider `C[C@]12CC[C@@H]3c4ccc(O)cc4CC[C@H]3[C@@H]1CC[C@@H]2OC(=O)CCC1CCCC1`, for which the Potency entry in assay [1], in assay [2], in assay [3], in assay [4], in [5] and in [6] was “inactive” throughout. Further, the Potency entry in assay [7], in assay [8], in assay [9], in assay [10], in assay [11] and in assay [12] was “inactive” in each case. Also, the Potency entry in assay [13] is “inactive”.
`Nc1ccc(N=Nc2ccccc2)c(N)c1`: the Potency is 30 µM (active) in assay [1], 26.7 µM (active) in [2] and 42.7 µM (active) in [4]. The Potency result in [3], in assay [6], in [14], in assay [7], in assay [15] and in [10] was “inactive” throughout. Besides, the Potency entry in assay [11] and in assay [12] was “inactive” throughout.
As to `CCCCCC[C@@H](O)C/C=C\CCCCCCCC(=O)O`, the Potency entry in [1], in assay [2], in assay [3], in assay [15] and in assay [13] was “inactive” throughout. The Potency was 43.6 µM (active) in assay [7] and 49 µM (active) in [8].
Consider `Cc1ccco1`, for which the Potency entry in assay [1], in assay [2], in [3], in assay [4], in assay [16] and in assay [6] was “inactive” throughout. Further, the Potency entry in assay [14], in assay [17], in [18], in assay [8], in [10] and in assay [12] was “inactive” throughout. The Potency entry in assay [13] is “inactive”.
With `CCOC(C)=O`, the Potency result in [1], in [2], in assay [3], in assay [4], in assay [16] and in assay [5] was “inactive” in each case. Besides, the Potency result in assay [6], in [14], in [17], in [18], in assay [7] and in [12] was “inactive” each time. For the same molecule, the Potency result in assay [19] and in assay [13] was “inactive” in each case.
For the molecule `CCOc1ccc(Cc2nccc3cc(OCC)c(OCC)cc23)cc1OCC`, the Potency entry in [1], in assay [2], in assay [3], in assay [16], in [6] and in [14] was “inactive” each time. For the same molecule, the Potency result in assay [17], in assay [18], in [7] and in assay [8] was “inactive” in each case.
As to `CCc1ccccc1`, the Potency entry in [1], in [2], in assay [3], in assay [4], in assay [16] and in [5] was “inactive” in each case. The Potency result in assay [6], in assay [17], in assay [18], in assay [7], in assay [8] and in [9] was “inactive” each time. For the same molecule, the Potency entry in [10], in [12], in assay [19] and in [13] was “inactive” in each case.
Turning to `CCC=CC#N`, the Potency entry in assay [1], in [2], in assay [3], in assay [16], in [5] and in assay [6] was “inactive” in each case. Besides, the Potency entry in assay [14], in assay [17], in assay [18], in [7], in [8] and in assay [12] was “inactive” in each case.
On to `Nc1nnc(-c2ccc([N+](=O)[O-])o2)o1`, for which the results for the Potency in [1], in [2] and in assay [6] were 61.1 µM (active), 54.5 µM (active) and 48.6 µM (active), respectively. Besides, the Potency entry in [3], in assay [4], in assay [14], in [17], in [18] and in assay [7] was “inactive” each time. Besides, the Potency entry in assay [8], in assay [9], in [12], in assay [19] and in assay [13] was “inactive” in each case.
As for `O=C(OCC(O)CO)c1ccccc1Nc1ccnc2cc(Cl)ccc12` (stereo not drawn), the Potency result in assay [1], in assay [2], in assay [3], in assay [16] and in assay [6] was “inactive” in each case. Moreover, the Potency in [5] was 11.9 µM (active); in assay [18], 33.5 µM (active); in assay [8], 26.6 µM (active).
